PABP1 MLLE inh = inhibitors of PABP1 MLLE–PAM2 peptide binding, primary screen, biochemical, fluorescence polarization, FITC-PAM2, GST-MLLE | Polyadenylate-binding protein 1 (Homo sapiens), P11940 | inhibition, % at 20 µM | 0.36% of 360,000 active; in the data active means inhibition above about 35%, passing the limit was not always enough;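 further: plate controls were DMSO wells with GST-MLLE for no effect and wells lacking GST-MLLE protein for full effect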
PABP polyA inh = PABP poly(A) RNA binding inhibitors, primary screen, biochemical, fluorescence polarization, uHTS; Polyadenylate-binding protein 1 (Homo sapiens), P11940; calls only at 35 µM; 1% of 290,000 active;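 further: calls also rest on retests at 20 µM and on dose response follow-up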
MEX-5 binding = MEX-5 zinc finger RNA-binding disruptors – biochemical, C. elegans, fluorescence polarization, MLPCN library, primary screen. AID 1832, 2009. MEX-5/FITC-TCR2 RNA binding; stronger effect = lower value. activity score (negative = inhibition of binding), % at 10 µM. Zinc finger protein mex-5 (Caenorhabditis elegans), Q9XUB2. 0.38% of 300,000 active;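 active means inhibition past about -25% in most replicates, and total fluorescence under double the plate's negative control median, limit read from the data; inconclusive means replicates evenly split on the limit, or fluorescence at least double controls; inactive means too little inhibition in most replicates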;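 further: 0% = DMSO and -100% = 5 µM competing unlabeled TCR2 RNA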
eIF4H inh = human eIF4H binding inhibitors, primary screen, translation initiation inhibitor project, biochemical, uHTS, fluorescence polarization. Eukaryotic translation initiation factor 4H (Homo sapiens), Q15056. eIF4H fluorescence polarization binding assay. inhibition, % at 35 µM. 0.94% of 290,000 active;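 further: calls also rest on retests at 20 µM and on dose response follow-up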
EBV gp42 inh = Epstein-Barr virus gp42 inhibitors, primary screen, biochemical, uHTS, fluorescence polarization. Glycoprotein 42 (Epstein-Barr virus (strain AG876)), Q1HVG2. Fluorescence polarization binding assay, mP read-out. inhibition, % (tested at 21.74 µM). 0.42% of 220,000 active; in the data active means inhibition above about 50%
Target sequence (Q1HVG2 whole entry, looked up): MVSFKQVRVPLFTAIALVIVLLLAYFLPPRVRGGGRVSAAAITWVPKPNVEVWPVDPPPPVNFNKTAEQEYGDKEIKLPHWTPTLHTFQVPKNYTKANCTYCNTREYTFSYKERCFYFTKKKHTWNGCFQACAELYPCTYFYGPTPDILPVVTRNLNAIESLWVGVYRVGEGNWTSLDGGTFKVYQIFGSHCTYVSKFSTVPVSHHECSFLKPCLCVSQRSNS
Active calls of the source: *; i = inactive; ? = inconclusive; . = no result shown; + = active, no number. In the library only some 1.8% were active in any assay of this set; here they are far more common. Unless noted, how the calls were made is not given here.

SMILES	PABP1 MLLE inh	PABP polyA inh	MEX-5 binding	eIF4H inh	EBV gp42 inh
COc1cc(/C=C2\C(=N)N3N=C(S(C)(=O)=O)SC3=NC2=O)ccc1OCCOc1ccccc1C	-3.0	+	-0.3	88.4*	.
CCOc1cc2c(C#N)c(N3CCOCC3)nc(N)c2c(N)n1	6.7	+	-3.1	72.6*	-7.6
CC(C)(C)OC(=O)NCc1ccc(CNC(=O)c2[nH]cnc2C(=O)Nc2ccccc2F)cc1	5.2	.	.	.	.
Cc1ccc2nc(C(C)(C)C)c(Cc3cccc(F)c3)n2c1	0.7	.	.	.	.
O=C(NC(=S)NNS(=O)(=O)c1ccccc1)c1cccnc1	48.2*	i	?	23.7	-0.3
Cc1ccc(-n2nc3cc(C)c(NC(=S)NC(=O)/C=C/c4ccco4)cc3n2)cc1	-4.6	+	-5.2	67.5*	-24.4
COc1ccccc1NC(=O)Nc1ccnn1C1CCN(C(=O)C2CCOC2)CC1 (stereo not drawn)	2.9	.	.	.	.
COc1ccc(C2CC(c3cccs3)=NN2C(=O)CCCC(=O)O)cc1OC (stereo not drawn)	-3.0	.	.	.	.
Cc1ccc2nc3c(c(N)c2c1)CCN3c1ccccc1	-8.1	i	-4.0	51.1*	-4.7
CC(Cc1c[nH]c2ccccc12)C(=O)NCc1ccco1 (stereo not drawn)	-4.0	i	1.8	99.0*	.
OCc1ccccc1CNCc1ccccc1	3.1	i	-0.1	-1.7	-18.5
Cc1ccc2c(c1)c(C)cc(=O)n2CCC(=O)O	7.5	i	0.7	88.4*	2.0
COC(=O)c1ccc(C(=O)OC)c(NC(=S)N2CCC(C(N)=O)CC2)c1	7.2	i	1.3	7.3	-3.4
COc1ccc(NC(=O)Nc2nc3c(s2)CCCC3)cc1	0.0	+	2.3	79.9*	7.2
Cc1ccc2nc(-c3cccnc3)c(NC3CCCCC3)n2c1	46.1*	i	0.1	17.4	-6.7
Cc1cc(O)ccc1N/C=C1\CCCC1=O	-19.6	i	-0.8	81.1*	-7.0
O=c1cc[nH]c2c1ccc1c(=O)cc[nH]c12	3.6	i	-21.0	85.9*	.
CCc1nc2ccc(C(=O)NCc3ccc(OC)cc3)cn2c1N(C)CCC(C)C	-7.9	.	.	.	.
O=C1C=CC(=O)c2c(O)c(N3CCN(CCOCCO)CC3)c(Br)c(O)c21	93.9*	.	.	.	.
Cc1ccc(NC2OC(C(O)CO)C(O)C2O)cc1[N+](=O)[O-] (stereo not drawn)	-1.4	i	-2.5	93.3*	-10.4
COc1cccc(N2CCN(Cc3nc4scc(-c5ccccc5)c4c(=O)[nH]3)CC2)c1	-39.7	+	1.3	78.6*	-77.6
NC(Cc1ccc(Cl)cc1)c1csc(Nc2ccc(C(F)(F)F)cn2)n1 (stereo not drawn)	29.9	.	.	.	.
CCCn1c(SCC(=O)Nc2ccc(S(=O)(=O)N3CCOCC3)cc2)n[nH]c1=O	-22.6	.	.	.	.
CN(Cc1cnc2nc(N)nc(N)c2n1)c1ccc(C(=O)NC(CCC(=O)O)C(=O)O)cc1 (stereo not drawn)	67.3*	.	.	.	.
COC(=O)c1ccc2c(=O)sc(N3CCC(C(N)=O)CC3)nc2c1	44.3*	i	-1.6	-8.7	85.2*
SMILES	PABP1 MLLE inh	PABP polyA inh	MEX-5 binding	eIF4H inh	EBV gp42 inh
O=C(NCCCO)c1ccc2nc(-c3ccco3)c(-c3ccco3)nc2c1	21.2	i	.	95.6	-5.7
O=S(=O)(c1ccccc1)c1nc(NCc2ccccc2)sc1Cl	-8.1	i	2.5	-5.6	-5.7
O=c1[nH]c(=S)[nH]c2nc(-c3cccs3)cc(C(F)(F)F)c12	27.4	i	-3.2	1.9	.
O=[N+]([O-])c1cc(CN2CCCC2)c2cccnc2c1O	15.4	i	.	86.6*	88.2*
O=C(O)c1cccc(NC(=O)c2ccc3c(c2)C(=O)N(Cc2ccco2)C3=O)c1	6.0	i	-2.2	62.3*	-6.2
CC1CCN(c2ccccc2NC(=S)NC(=O)c2ccco2)CC1	46.5*	.	1.6	.	.
N#Cc1ccc(NC(=S)N2CCC3CC2c2cc(-c4ccc5c(c4)OCO5)ccc23)cc1 (stereo not drawn)	-72.3	.	.	.	.
CCCCNC(=O)c1cnc(Cc2c[nH]c3ccccc23)c(I)c1	-77.5	.	.	.	.
CCCCNC(=O)c1ccc2nc(-c3ccco3)c(-c3ccco3)nc2c1	19.6	+	-0.4	93.9*	10.0
O=C(Cc1nc2ccccc2[nH]c1=O)c1ccccc1	36.1	i	-61.3*	?	52.0*
CN(CC(=O)Nc1cccc(F)c1)CC(=O)NC(c1ccccc1)c1ccccc1	-3.8	.	.	.	.
C=C1C2=C(C(=O)N1OC)[C@@H](O)[C@@](C)(O)[C@@H](CCCCC)O2	9.8	.	.	.	.
COc1ccc(-n2ccnc(SCC(=O)NCc3ccc(C)cc3)c2=O)cc1Cl	34.7	.	0.8	.	.
O=C(N/N=C/c1ccco1)c1cccc(N2Cc3ccccc3C2)c1	-1.7	+	0.4	91.1*	9.5
Oc1ccc(NCc2ccccc2OCc2ccccc2)cc1	-7.8	+	-2.7	87.8*	-3.2
CC(C)c1ccc(/C=C/C(=O)n2nnc3ccccc32)cc1	3.7	i	1.2	3.5	85.1*
CCC(=O)N(c1nnc(SC(C)C(=O)Nc2ccc(N3CCOCC3)cc2)s1)C1CC1 (stereo not drawn)	0.5	.	.	.	.
O=C(NC(=S)Nc1ccccc1Br)c1ccco1	45.5*	i	-0.6	-9.3	.
CN1CCCC(C)(C(=O)Nc2ccc(-n3cccc3)cc2)C1 (stereo not drawn)	-19.2	.	.	.	.
CCCC[n+]1c2ccccc2cc2ccccc21	-82.5	+	-20.3	14.1	.
N#Cc1ccc(CN(Nc2ccccc2)c2ccccc2)cc1	-0.1	.	.	.	.
C/C(Cl)=C/CSc1nc2c(c(=O)[nH]c(=O)n2C)n1C(C)C	9.2	i	0.7	7.1	-7.9
CCCCCCN1C[C@H](n2cc(-c3ccc(F)cc3)nn2)[C@@H](O)C[C@@H]1c1ccc(Cl)cc1	-5.6	.	.	.	.
Nc1c(/C=C2/C=CC(=O)C(O)=C2)c(=O)nc2sc(CC(=O)N3CCOCC3)nn12	-39.8	.	.	.	.
O=C(O)c1c2c(nc3ccccc13)/C(=C/c1ccc(O)cc1)CC2	16.2	i	-29.5*	104.6	1.3
CC(C)(C)C(=O)Nc1ccccc1N1CCN(C(=O)c2ccc(Cl)cc2)CC1	-4.9	+	-1.3	86.1*	-17.2
CNC(=O)c1ccc(-n2cccn2)nc1	13.8	i	-0.9	5.3	-15.5
CCc1nc2ccc(C(=O)NCCOc3ccc(OC)cc3)cn2c1N(CC)Cc1ccc(OC)c(OC)c1	-2.9	.	.	.	.
N=c1c(C(=O)NCc2ccc(F)cc2)cc2c(=O)n3ccccc3nc2n1CC1CCCO1 (stereo not drawn)	-14.8	i	-7.3	-4.2	2.5

Screens from PubChem.
